ALR H2O2 inh = human ALR oxidase inhibition via reduced H2O2. P55789. purified ALR, DTT oxidation, H2O2 HRP-luminol luminescence. inhibition, % (concentration not given with the values). 290,000 tested, 3.8% active. AID 485317;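 active = mean replicate inhibition above about 79%, with every replicate also reaching it, limit read from the data; inconclusive = only one of the two criteria met; inactive = mean below limit and not every replicate reaching it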
Target sequence (P55789 whole entry, looked up): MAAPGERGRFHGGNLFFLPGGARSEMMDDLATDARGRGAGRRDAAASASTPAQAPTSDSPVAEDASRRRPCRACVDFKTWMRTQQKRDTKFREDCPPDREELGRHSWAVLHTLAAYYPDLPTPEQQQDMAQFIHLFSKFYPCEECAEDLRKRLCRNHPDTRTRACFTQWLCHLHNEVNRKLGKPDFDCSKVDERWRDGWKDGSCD
A1 inh = inhibitors of the anti-apoptotic protein A1, read as caspase activation; MEF A1-2A-BIM cells, Caspase-Glo 3/7 luminescence, 3 h; percent of clofoctol response, vehicle zero; caspase activation, % (concentration not given with the values); 330,000 tested, 0.066% active; AID 2462;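 active = over half of replicate activation scores above 10%, or exactly half above 10 with the replicate mean above 10; inconclusive = replicate mean below 10 yet half the replicates above 10; inactive = over half of replicates below 10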
VLA-4 inh = inhibition in a human VLA-4 binding assay. P13612. VLA-4 expressing cells, ligand binding flow cytometry. inhibition, % (about 7 µM as worked out from the volumes in the protocol). 330,000 tested, 0.2% active. AID 2557; in the data active = inhibition above about 50%
Efflux pump inh = antifungal efflux pump inhibition, Nile Red retention. S. cerevisiae Candida pump triplex. inhibition, % at 10 µM. 330,000 tested, 0.44% active. AID 485275;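 active = plate passing quality check with inhibition over a set limit, or well fluorescence over plate mean plus 4 SD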;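 also: Nile Red retained in pooled yeast measured as flow cytometry median fluorescence; 0% = buffer negative control and 100% = Enniatin B positive control; higher means more Nile Red kept so more efflux inhibition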
Mot1-301 SUMO = inhibitors of SUMOylation pathway: yeast Mot1-301 growth rescue; S. cerevisiae Mot1-301 growth rescue, ATP luminescence, 38.5C; percent above DMSO median, 100 means doubled; 320,000 tested, 1% active; growth rescue, % at 18.8 µM;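 active = every valid replicate shows activation above 250% relative to neutral control wells; inactive = the rest, any valid replicate at or below 250%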;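 also: OY570 slx delta 5 strain wells were the positive control but not used for scaling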
AHR act = activators of human aryl hydrocarbon receptor | P35869 | AHR-responsive luciferase reporter cells, luminescence | activation, % at 5 µM | 320,000 tested, 2.5% active; in the data active = activation above about 47%;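 also: 0% = vehicle wells and 100% = reference agonist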
* marks the source's active call; other numbers are inactive results; ? = inconclusive; · = not tested or not shown. Hits are enriched below; roughly 7.2% of the tested compounds scored in any of these assays.

SMILES | ALR H2O2 inh | A1 inh | VLA-4 inh | Efflux pump inh | Mot1-301 SUMO | AHR act
N#Cc1cc(F)c(N2CCNCC2)cc1Cl | 93.4* | 1.7 | -1.0 | 0.0 | -33.9 | -2.1
CCOP(=O)(OCC)C(O)c1ccc(OC)c(OC)c1 (stereo not drawn) | 98.8* | 1.4 | -9.3 | -0.2 | -4.7 | -2.7
CCCNC(=O)N1[C@H]2CC[C@@H]1C(C(=O)OC)=C(c1ccc(F)cc1OCc1ccccc1)C2 | -5.3 | -0.2 | 2.4 | 0.4 | 0.2 | 0.9
O=C(O)CCn1cc(C=C2C(=O)NC(=S)NC2=O)c(-c2cccc(Cl)c2)n1 | · | -0.9 | -4.7 | 0.0 | -28.2 | 2.0
COC(=O)C1=C(c2ccccc2OCc2ccccc2)C[C@@H]2CC[C@H]1N2C(=O)NCCN1CCOCC1 | 1.6 | 0.3 | -8.9 | -0.2 | 10.2 | -0.6
C=CCn1c(O)c(/C(CC)=N/NC(=S)Nc2ccccc2)c(=O)[nH]c1=O | · | 0.6 | -1.6 | -0.1 | 102.4 | 6.3
CCOC(=O)c1c(/N=C/C2C(=O)NC(=S)NC2=O)sc2c1CCC2 | -11.4 | 0.3 | -18.8 | 0.0 | 1.5 | 5.3
CN1CCc2nc(SCC(=O)OC(C)(C)C)c(C#N)cc2C1 | -2.0 | 0.7 | 0.6 | 0.0 | -17.1 | 5.5
O=C(O)CCn1cc(C=C2C(=O)NC(=O)NC2=O)c(-c2ccc(Br)cc2)n1 | 87.2* | -1.0 | 9.0 | -1.7 | 215.5 | -1.4
COc1ccc2c(c1)NP(=S)(Oc1ccccc1)N2 (stereo not drawn) | 98.4* | 0.7 | 10.8 | 0.1 | -2.0 | 23.5
N#Cc1ccc(N2CCNCC2)c(F)c1 | -15.0 | 0.4 | 13.9 | -0.1 | · | 1.3
O=c1[nH]c(=O)n(Cc2ccc(F)cc2)c(O)c1/C=N/Nc1ccccc1 | 98.6* | 0.0 | 6.2 | -0.2 | 133.4 | -1.5
CCN1CCN(c2ccc(N)cc2C)CC1 | 99.3* | 0.3 | 9.9 | -0.2 | 5.7 | -1.5
O=P(CN1CCN(c2ccccc2)CC1)(N1CCCCC1)N1CCCCC1 | 99.2* | 0.9 | -16.3 | 0.1 | -21.7 | 0.7
CN1CCc2cccc(Cl)c2CC1 | 3.3 | ? | 2.3 | -0.1 | -3.4 | -3.0
O=c1c2cc(Br)ccc2[nH]c(=S)n1-c1ccccc1 | -4.5 | -0.7 | 13.7 | 0.1 | 10.6 | 50.4*
CN1C(=O)N(C)C(=O)C(CCc2ccncc2)(Cc2ccc3c(c2)OCO3)C1=O | -11.7 | 0.2 | -16.4 | 0.0 | 4.8 | 12.4
CCC(C)NC(=O)c1c(N)n(CC2CCCO2)c2nc3ccccc3nc12 (stereo not drawn) | 9.9 | -1.0 | 0.5 | 0.2 | -1.7 | 12.1
COc1ccc2c(C)c(CCC(=O)N3C[C@H]4C[C@@H](C3)c3cccc(=O)n3C4)c(=O)oc2c1 | -9.8 | 0.3 | 4.5 | -0.1 | 1.1 | 0.7
NCC(O)c1cc(O)c(O)cc1F (stereo not drawn) | 82.5* | -0.1 | -2.1 | 0.0 | 4.1 | 2.4
Cc1nc2cc(C(=O)N3CCC4(CC3)OCCO4)ccc2n1-c1ccc(Br)cc1 | · | 0.2 | 11.8 | 0.1 | -2.8 | 55.7*
CCN1CCN(c2ccc(N)cc2)CC1 | 93.6* | -0.4 | 14.2 | 0.2 | 112.3 | -1.8
NN=C(N)N | 38.1 | -0.7 | 45.8 | 0.1 | 6.5 | 53.3*
N#Cc1c(/N=C/C2C(=O)NC(=S)NC2=O)sc2c1CCCC2 | 92.9* | 1.5 | -69.0 | 0.0 | -22.2 | 5.7
CN1CCN(c2ccc(N)cc2)CC1 | 98.7* | 0.0 | 4.4 | 0.2 | -12.4 | 0.0
SMILES | ALR H2O2 inh | A1 inh | VLA-4 inh | Efflux pump inh | Mot1-301 SUMO | AHR act
CCOP(=O)(OCC)C1(C(=O)O)CCCC1 | · | 0.9 | 5.8 | -0.3 | -6.6 | -2.6
CN1CCN(c2cc(N3CCCC3)c([N+](=O)[O-])cc2F)CC1 | -5.2 | -1.8 | 0.5 | 0.0 | 332.2* | 15.0
COC(=O)C(O)(c1ccc2c(c1)CCCN2)C(F)(F)F (stereo not drawn) | 96.6* | 0.5 | -2.0 | 0.1 | -12.2 | -0.7
CC(=O)NC1C(OC(=O)Cc2ccccc2)OC(COC(C)=O)C(OC(C)=O)C1OC(C)=O (stereo not drawn) | -2.2 | -0.5 | -10.4 | 0.1 | 3.9 | -0.1
O=C(c1ccc2c(c1)N(Cc1ccc(F)cc1)CCS2)N1CCC2(CC1)OCCO2 | 82.0* | -1.4 | -3.3 | 0.0 | -21.6 | 2.0
COC(=O)C1(C(=O)O)Cc2cc([N+](=O)[O-])ccc2N2CCCC21 (stereo not drawn) | -22.4 | 1.5 | 10.7 | 0.0 | -13.1 | -0.6
COC(=O)C1=C(c2cc3ccccc3o2)C[C@@H]2CC[C@H]1N2C(=O)N1CCC(O)CC1 | · | -0.3 | 22.2 | 0.0 | -27.0 | -0.7
CCOc1cc(-c2nc3c(C)cccn3c2NCC2CCCO2)ccc1O (stereo not drawn) | 96.5* | 0.2 | 3.8 | 0.1 | -2.5 | 1.4
CC/C(=N\Nc1ccccc1)c1c(O)n(-c2ccc(OC)cc2)c(=O)[nH]c1=O | 98.7* | 0.4 | -0.2 | 0.1 | 183.8 | 4.7
COC(=O)C1=C(c2ccccc2)C[C@@H]2CC[C@H]1N2C(=O)NC1CC1 | · | -0.8 | 1.5 | -0.1 | 12.0 | -0.4
O=c1[nH]c(CN2CC=C(c3ccccc3)CC2)nc2scc(-c3ccccc3)c12 | 2.1 | 0.6 | -41.4 | 0.4 | -14.7 | 1.5
Cc1cccn2c(NCC3CCCO3)c(C(C)C)nc12 (stereo not drawn) | 77.5* | 0.4 | 5.1 | 0.1 | -0.8 | -0.8
N#C/C(N)=C(/N)C#N | 98.5* | 0.5 | 13.9 | 0.0 | -26.1 | -2.9
C[C@]12CCC3C(CC[C@H]4C[C@H](OC(=O)c5cccnc5)CC[C@]34C)C1CCC2=O (stereo partly drawn) | 1.0 | -0.1 | 11.3 | 0.5 | -21.7 | 0.1
COc1ccc(N2CCN(C(CNC(=O)Oc3ccccc3)c3cccnc3)CC2)cc1 (stereo not drawn) | 84.8* | -0.6 | 5.3 | 0.9 | 1.5 | -0.3
O=C(O)CCCc1ccc(N(CCCl)CCCl)cc1 | 98.7* | 0.4 | -1.0 | -0.1 | -3.2 | -3.6
Cc1ccc(CN2CCSc3ccc(C(=O)N4CCC5(CC4)OCCO5)cc32)cc1 | 79.8* | 0.8 | -2.5 | -0.2 | -5.9 | -0.8
O=c1[nH]c(=O)n(CCC2=CCCCC2)c(O)c1/C=N/Nc1ccccc1 | 98.2* | -1.2 | 14.5 | -0.1 | 291.4* | 9.2
CN1CCc2nc3sc(C(=O)NC4CC4)c(N)c3cc2C1 | -26.4 | -0.6 | 5.8 | -0.1 | -2.5 | 55.4*
N[C@@H](Cc1ccc(N(CCCl)CCCl)cc1)C(=O)O | -4.5 | 2.2 | 31.9 | 0.1 | -8.9 | -0.4
NP(=O)(OCCCc1ccccc1)Oc1ccccc1Cl (stereo not drawn) | -9.6 | 1.4 | -0.1 | 0.0 | 196.2 | 0.1
O=C(NCC(c1cccnc1)N1CCN(c2ccccc2F)CC1)Oc1ccccc1 (stereo not drawn) | -4.4 | 0.6 | 2.2 | 0.0 | 63.1 | -0.9
CCOP(=O)(C#Cc1ccccc1)C(O)c1ccc(Br)cc1 (stereo not drawn) | -2.8 | 2.8 | 6.7 | 0.1 | 1.3 | 3.3

Screens: PubChem, several laboratories
